From PubChem BioAssay AID1851 (National Center for Advancing Translational Sciences (NCATS), 2009)
Several values for one entry are separate records, joined by “and”; a condition that tells them apart may be missing. Identical values can stand only once. Among all 16,000 compounds or so, about 4,000 (25%) were called active. Another 26% or so got no clear call; they are omitted. Calls come from the whole dose curve; as a rule, active = well fitted curve in the direction sought with a large enough effect; inconclusive = small, poorly fitted or top-dose-only effect, or effect the other way; inactive = no such curve, though single readings can be large or run the other way. These entries were drawn from the full list. Some structures have more than one record in an assay (separate samples or runs), and their calls can disagree.

target: Cytochrome P450 2C9 (Homo sapiens) (UniProt P11712); assay: Cytochrome panel assay with activity outcomes; conditions: recombinant CYP, pro-luciferin dealkylation, luminescence, p450-cyp2c9; series mostly up to 57.1 µM; activity, negative = inhibition: at the top concentration
% is set by controls: 0 for no effect and ±100 for the full control effect.

Chain of Cytochrome P450 2C9 (Homo sapiens) (P11712 whole entry, looked up): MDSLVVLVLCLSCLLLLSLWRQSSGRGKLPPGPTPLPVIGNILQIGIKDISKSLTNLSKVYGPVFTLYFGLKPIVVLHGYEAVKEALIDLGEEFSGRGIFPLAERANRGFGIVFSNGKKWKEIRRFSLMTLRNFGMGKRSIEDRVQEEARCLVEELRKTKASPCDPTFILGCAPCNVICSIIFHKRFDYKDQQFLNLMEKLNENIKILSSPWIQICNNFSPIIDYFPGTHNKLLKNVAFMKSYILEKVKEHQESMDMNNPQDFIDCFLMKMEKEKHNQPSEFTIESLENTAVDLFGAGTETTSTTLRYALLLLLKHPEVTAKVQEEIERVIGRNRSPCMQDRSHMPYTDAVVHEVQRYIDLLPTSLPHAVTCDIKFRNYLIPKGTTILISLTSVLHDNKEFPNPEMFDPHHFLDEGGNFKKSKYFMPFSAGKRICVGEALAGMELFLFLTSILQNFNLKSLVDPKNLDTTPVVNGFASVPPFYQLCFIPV

Compound	activity, negative = inhibition	AC50
O=C(c1cnccn1)N1CCC[C@@]2(CCN(c3ccccn3)C2)C1	-9.53% (inactive)	–
CC(=O)NC1(c2cccc(F)c2)CCN(CC(=O)NC(C)C)CC1	-0.525% (inactive)	–
CO[C@@H](C(C)C)[C@@H](C)[C@@H]1OC(=O)C[C@@H]1O	-15.2% [at 11.4 µM] (inactive)	–
CN(C)CCN1C(=O)C(O)=C(C(=O)c2cc3ccccc3o2)C1c1ccccn1 (stereo not drawn)	-12.8% (inactive)	–
Cc1ccc(-c2nc3ccccc3s2)cc1NC(=S)NC(=O)c1ccccc1	–	3.55 µM (active)
N=C(N)c1ccccc1	-4.84% (inactive)	–
COc1ccccc1NC(=O)Nc1nnc(-c2ccco2)s1	–	inactive
Cc1ccc(CS(=O)(=O)CCC(=O)NCCCOC(C)C)cc1	-10.3% (inactive)	–
Cc1cccc2nc(C(F)(F)F)nc(=O)n12	-45.6% (inactive)	–
C[C@H]1CN(S(=O)(=O)c2cccc3cnccc23)CCN1	9.32% (inactive)	–
COc1ccc(Br)c2c1C[C@H](C(=O)O)CC2	-27.4% [at 11.4 µM] (inactive)	–
CCc1ccc(OCCCC(=O)Nc2ccc(N3CCCCC3)cc2)cc1	-21.4% (inactive)	–
O=C1C=C(Nc2nc(C(=O)O)cc(=O)[nH]2)c2ccccc2C1=O	8.04% [at 11.4 µM] (inactive)	–
O=C(Nc1ccccc1)OCc1cc(-c2ccc(Cl)cc2)on1	–	2.82 µM (active)
COc1ccc(C(OCCN2CCC[C@@H](C(=O)O)C2)(c2ccc(OC)cc2)c2ccc(OC)cc2)cc1	14.7% (inactive)	–
CC1=CC(=O)N(c2cccc(C(F)(F)F)c2)C1c1ccc(Cl)cc1 (stereo not drawn)	–	12.6 µM (active)
CN1CCCC2(CCN(C(=O)c3cc(C(F)(F)F)cc(C(F)(F)F)c3)CC2)C1	6.14% (inactive)	–
CO[C@H]1COC(=O)C/C=C\[C@H](C)[C@@H](OC)COC(=O)[C@@H](C)COC(=O)C/C=C\[C@@H]1C	–	2.51 µM (active)
CN(C)c1ncnc2ccc(-c3ccccc3C(F)(F)F)cc12	-18.7% [at 2.29 µM] (inactive)	–
O=C(c1cnccn1)N1CCC2(CCCN(C(c3ccccc3)c3ccccc3)C2)CC1	–	12.6 µM (active)
COc1ccc(-n2c(=O)c(C)nc3cnc(OC)nc32)cc1	-17.6% (inactive)	–
CN(C)c1cc(=O)n2c(n1)SCCC2	-4.22% (inactive)	–
O=C1c2ccccc2C(=O)N1CCCSc1ccccc1	-22.7% [at 11.4 µM] (inactive)	–
C=CC[C@@H]1C=C[C@H](O/N=C(\C)CCN2CCc3nc(CC)c(CC)cc3C2)[C@H](CO)O1	-6.8% [at 11.4 µM] (inactive)	–

Compound	activity, negative = inhibition	AC50
CCOC(=O)c1c(NC(=O)/C=C/c2ccc3c(c2)OCO3)sc(C)c1C	-7.1% (inactive)	–
O=C(NCCCN1CCOCC1)c1cc(C(=O)C2CC2)c[nH]1	33% (inactive)	–
COc1cccc(-c2nc(NCc3cccs3)c3ccccc3n2)c1	-29.3% [at 2.29 µM] (inactive)	–
CNC(=O)c1nnn(Cc2ccccc2)c1NC(=O)C(F)(F)F	–	12.6 µM (active)
Cn1c(C(=O)O)c(CC(=O)NCc2cccnc2)c2ccccc21	–	3.55 µM (active)
COc1ccc(C(N)=O)cc1NC(=O)c1cccc(F)c1	-18.9% (inactive)	–
O=C(COc1ccc2ccccc2c1)Nc1ccc(Cc2ccncc2)cc1	–	0.316 µM (active)
CCOc1cc(CN2CCN(c3ccc(C(C)=O)cc3)CC2)ccc1OC	-29% (inactive)	–
CC(C)(C)OC(=O)[C@H]([C@@H]1N[C@@H](C(=O)O)C(C)(C)S1)N1C(=O)c2ccccc2C1=O	19% [at 11.4 µM] (inactive)	–
Cc1cc(-c2c(C)[nH]n(-c3ccccc3)c2=O)n(-c2ccccc2)n1	–	1.58 µM (active)
CCc1c(C)nc2ncnn2c1NCCc1ccc(OC)cc1	–	1.58 µM (active)
C/C(=N\N=C(c1ccccc1)c1ccccc1)c1cccs1	–	0.708 µM (active)
CC(=O)Nc1ccc(NC(=O)c2ccccc2CC[N+](=O)[O-])cc1	-19.2% (inactive)	–
COc1ccc2nc3cc(Cl)ccc3c(Nc3ccc(O)c(CN4CCN(C)CC4)c3)c2c1	-28.4% [at 11.4 µM] (inactive)	–
CN(C)Cc1ccccc1-c1cc(N(C)Cc2ccco2)ncn1	-3.1% [at 2.29 µM] (inactive)	–
NCCCCNCCCN	–	inactive and 12.6 µM (active)
Cc1ccc(NC2=NC(c3ccccc3)n3c(nc(C)cc3=O)N2)c(C)c1 (stereo not drawn)	–	35.5 µM (active)
COc1ccccc1OCCCOc1ccc([N+](=O)[O-])cc1Cl	–	11.2 µM (active)
Cc1ccc(NC(=S)Nc2ccc(Br)cc2)cc1	-21.4% (inactive)	–
CCc1cccc(NC(=O)CN(C)S(=O)(=O)c2cnc[nH]2)c1	–	0.631 µM (active)
CO[C@H]1COC(=O)C/C=C\[C@H](C)[C@H](OC)COC(=O)[C@@H](C)COC(=O)C/C=C\[C@@H]1C	-5.38% [at 11.4 µM] (inactive) and 5.78% [at 11.4 µM] (inactive)	–
CC(=O)OCCNC(=O)c1cccnc1	13.2% (inactive)	–
CO[C@H]1COC(=O)C/C=C\[C@@H](C)[C@H](OC)COC(=O)CCC[C@@H]1C	9.38% [at 11.4 µM] (inactive)	–
CC(=O)Nc1ccc(-c2nnc(SCC(=O)c3ccc4c(c3)Cc3ccccc3-4)n2C)cc1	–	12.6 µM (active)
